Source: PubChem (several laboratories)
Sampled rows, rich in hits. Any-hit rate of the full collection: about 2.2%.
TLR9-MyD88 inh: inhibitors of human TLR9-MyD88 binding; Q9NR96+Q99836; CHO BLA complementation TLR9-MyD88, CCF4 FRET ratio; inhibition, % at 4.98 µM; 0.21% of 340,000 active; AID 504734;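 active means inhibition above the mean over all tested compounds plus 3 SD, cut at about 21% in these data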;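 further: 0% = DMSO only wells and 100% = clavulanate BLA inhibitor control wells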
ANO1 activ: activates or potentiates the mouse TMEM16A chloride channel; HEK293 TMEM16A/YFP-H148Q/I152L, iodide quench fluorescence; hits give low values; B-score at 10 µM; 0.3% of 340,000 active;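 active means fluorescence-ratio B-score plate-corrected deviation score at least 3 library SD below zero, with starting fluorescence score within 5 deviations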;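 further: channel opened by trigger with iodide after compound preincubation; score built on the fluorescence ratio of max minus min over baseline; more negative score means more quench and so TMEM16A activation or potentiation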
ANO1 block: blocks the mouse calcium-activated chloride channel TMEM16A; Q8BHY3; normalized B-score (activity score, 25-100; higher = stronger inhibition) at 10 µM; 1.2% of 310,000 active; HEK293 TMEM16A/YFP iodide influx fluorescence, ionomycin;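 active means ratio plate-corrected score three or more library SD toward inhibition, starting fluorescence score within five deviations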;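 further: score derived from kinetic fluorescence span divided by baseline fluorescence per well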
NOD2-RIPK2 inh: inhibitors of human NOD2-RIPK2 interaction; O43353; CHO BLA complementation NOD2-RIPK2, CCF4 ratio; inhibition, % at 4.98 µM; 0.38% of 360,000 active; in the data active means inhibition above about 21%;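 further: 0% = vehicle only and 100% = reference blocker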
Target sequence (O43353 whole entry, looked up): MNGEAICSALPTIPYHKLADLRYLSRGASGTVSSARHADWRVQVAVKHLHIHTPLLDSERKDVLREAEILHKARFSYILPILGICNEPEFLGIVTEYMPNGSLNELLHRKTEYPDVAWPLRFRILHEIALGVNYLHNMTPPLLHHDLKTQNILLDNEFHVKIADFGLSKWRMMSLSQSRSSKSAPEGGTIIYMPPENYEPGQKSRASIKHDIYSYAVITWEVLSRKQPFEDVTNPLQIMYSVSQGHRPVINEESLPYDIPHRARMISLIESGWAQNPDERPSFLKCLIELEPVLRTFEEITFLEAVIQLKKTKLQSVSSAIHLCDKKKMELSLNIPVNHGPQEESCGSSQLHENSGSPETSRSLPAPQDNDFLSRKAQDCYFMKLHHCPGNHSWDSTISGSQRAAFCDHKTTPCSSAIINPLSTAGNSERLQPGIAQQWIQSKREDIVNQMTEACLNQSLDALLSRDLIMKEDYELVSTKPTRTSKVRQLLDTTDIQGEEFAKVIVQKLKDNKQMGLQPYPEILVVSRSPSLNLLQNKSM
GRK2 aptamer HTS: blocks RNA aptamer binding to human GRK2; bead flow cytometry, FAM-aptamer displacement from GRK2; inhibition of aptamer binding, % at 10 µM; 0.59% of 330,000 active; AID 488847;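 active means inhibition of aptamer binding above 40%, roughly 3 SD of noise, on plates passing a quality check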;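 further: median bead fluorescence of bound FAM aptamer so fluorescent compounds give negative values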
TLR4 MyD88 comp: inhibitors of human TLR4-MyD88 binding | O00206+Q99836 | HeLa CL3-4 TLR4/MyD88 BLA complementation, FRET ratio | inhibition, % at 8.4 µM | 0.18% of 200,000 active | AID 861; in the data active means inhibition above about 25%;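 further: 0% = vehicle and 100% = reference inhibitor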
NOD2-RIPK2 conf: confirmation of human NOD2-RIPK2 interaction inhibitors. shares compounds with NOD2-RIPK2 inh. CHO cells, NOD2-RIPK2 BLA complementation, CCF4 FRET. inhibition, % at 4.98 µM. 70% of 1,200 active. AID 624370;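 active means mean inhibition across replicates above a set limit taken from the earlier primary screen, cut at about 21% in these data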;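 further: 0% = DMSO-only wells and the high end = clavulanate BLA-blocked wells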
NOD2 BLA counter: hits BLA reporter in NOD2-RIPK2 inhibitor counterscreen; inhibition, % at 4.98 µM; 57% of 1,200 active; CHO BLA reporter, CCF4 FRET ratio; shares compounds with NOD2-RIPK2 inh;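 active means mean inhibition above the low-control mean inhibition plus three low-control SD, cut at about 11% in these data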;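 further: 0% = DMSO only wells and 100% = clavulanate high control wells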
The depositor's hits bear a star; i = inactive; x = no result given; ! = a repeat was not active.

SMILES | TLR9-MyD88 inh | ANO1 activ | ANO1 block | NOD2-RIPK2 inh | GRK2 aptamer HTS | TLR4 MyD88 comp | NOD2-RIPK2 conf | NOD2 BLA counter
Cc1cc(C)c(NC(=O)c2ccc3c(c2)CCN3S(C)(=O)=O)c(C)c1 | -1.4 | i | i | 14.1 | 3.0 | x | x | x
CCOc1ccc(C(=O)Nc2nnc(S(=O)(=O)Nc3ccccc3C)s2)cc1 | 3.4 | i | i | 24.2* | 1.0 | x | 0.3 | -6.1
CCCC(C(=O)NCc1ccco1)N(C(=O)CNS(=O)(=O)c1ccccc1)c1ccc(OC)cc1 (centres undefined) | 3.2 | i | i | -1.3 | 3.0 | -10.7 | x | x
CN(C)CCNc1ncnc2c1ncn2[C@H]1CN(Cc2ccc(-c3ccccc3)cc2)C[C@@H](CO)O1 | x | x | x | -5.0 | x | x | x | x
CCN(CC)S(=O)(=O)c1cc(NC(=O)Cn2ncc(Cl)c(Cl)c2=O)ccc1C | 19.3 | i | i | 21.8* | 1.0 | x | 34.8* | 8.6
CC(C)NS(=O)(=O)c1ccc(OCC(=O)N2CCN(c3ccccc3)CC2)cc1 | 1.6 | i | i | 67.8* | 2.0 | 7.4 | -5.9 | -2.5
COc1ccccc1CN(C)C(=O)CN1C(=O)c2ccccc2C1=O | -4.6 | i | i | -7.3 | 0.0 | x | x | x
Cc1cc(Br)ccc1NC(=O)CNC(=O)Cn1ncc(Cl)c(Cl)c1=O | 5.0 | i | i | 24.7* | 0.0 | -3.5 | 36.1* | 3.9
O=Nc1c(O)n(Cc2ccc(Cl)cc2)c2ccccc12 | 20.1 | i | i | 22.5* | 4.0 | 3.3 | 22.1* | 16.9*
Cc1ccc(S(=O)(=O)CCC(=O)c2cccc([N+](=O)[O-])c2)cc1 | -10.9 | i | i | 22.4* | 0.0 | x | 38.5* | 1.4
COc1cccc(N2CCN(S(=O)(=O)c3c(C)[nH]c(C)c3C(=O)N3CCCC3)CC2)c1 | -5.0 | i | i | 22.6* | 2.0 | x | 1.4 | -2.5
O=c1c2ccccc2nc(/C=C/c2ccccc2)n1CCCO | -11.1 | i | i | -10.1 | 1.0 | x | x | x
CC1(C(=O)O)CCN1C(=O)COc1ccc(Cl)cc1 (centres undefined) | x | x | x | 1.9 | x | x | x | x
COc1ccc(OC)c(Cc2nnc(CCC(=O)NCc3ccsc3)o2)c1 | -3.6 | i | i | 4.6 | 0.0 | -12.2 | x | x
CN(C)c1ccc(/C=C/C(=O)c2ccc3c(c2)OCO3)cc1 | 18.9 | x | x | 54.9* | 5.0 | x | 48.1* | 54.6*
COc1ccc(O)c(/C=N/NC(=S)NCCc2ccccc2)c1 | 15.6 | i | i | 25.9* | 0.0 | x | 28.6* | 23.4*
Cc1ccc(S(=O)(=O)N2[C@H](CC(=O)c3ccc(F)cc3)OC[C@@H]2C)cc1 | x | x | x | -3.1 | x | x | x | x
Cc1cccc(C)c1NC(=O)C(CCc1ccccc1)n1c(=O)c(-c2cc3ccccc3[nH]2)nc2ccccc21 (centres undefined) | x | x | x | 44.7* | x | x | 41.3* | 67.2*
COc1ccc(-c2cc(-c3nc4ccccn4c3NCc3ccccc3)ccc2OC)cc1 | -4.6 | i | x | 29.1* | 1.0 | x | 20.9 | 5.8
CCC(=O)Nc1ccc(NC(=O)CSc2nnnn2C2CCCC2)cc1C | -4.8 | i | x | -4.2 | x | x | x | x
CSCC[C@@H](CO)NC(=O)[C@H]1O[C@@H](n2ccc(N)nc2=O)[C@H](O)[C@@H]1O | x | x | x | 28.6* | x | x | -6.2 | -0.2
CNC(=O)c1nnsc1S(=O)(=O)c1ccc(Cl)cc1 | 41.0* | i | x | 85.5* | x | 12.7 | 80.0* | 9.1
O=C(CCCCCN1C(=O)[C@@H]2Cc3ccccc3CN2C1=O)Nc1ccccc1Cl | 2.4 | i | i | -5.7 | 2.0 | x | x | x
CC1=CC(=O)C(C(C)C)=C/C1=N/OS(=O)(=O)c1ccccc1 | 6.3 | -6.53* | 100* | 58.9* | 0.0 | x | 36.5* | 0.4
CC(=O)Oc1ccc2cc(-c3cccnc3)c(=O)oc2c1 | 8.6 | i | x | 30.5* | x | x | 29.6* | 44.6*
O=C(c1cccc(N2C(=O)c3ccccc3C2=O)c1)N1CCCCCC1 | -6.6 | i | i | -0.1 | 0.0 | 4.4 | x | x
CCC(C)Sc1ccc(-c2nc3ccc(C)cn3c2NCc2ccccc2)cc1OC (centres undefined) | 3.5 | i | i | 19.5 | 0.0 | x | x | x
CCC(=O)NCc1cc(-c2nn(C)c(=O)c3ccccc23)ccc1C | -5.4 | i | i | -12.7 | 3.0 | -5.7 | x | x
